What all share (experiment): DAPPL (digital affinity profiling via proximity ligation, sequencing); 10 mM Tris-HCl pH 7.5, 50 mM NaCl, 1 mM DTT, 4% glycerol, room temperature, 30 min; GST-TFs on glutathione beads, 16-mer random dsDNA library, 0.1% formaldehyde crosslink after washing; high values mean tight binding
In one assay the target is T1, FEV (Homo sapiens, UniProt Q99581 1-238).
T1 sequence: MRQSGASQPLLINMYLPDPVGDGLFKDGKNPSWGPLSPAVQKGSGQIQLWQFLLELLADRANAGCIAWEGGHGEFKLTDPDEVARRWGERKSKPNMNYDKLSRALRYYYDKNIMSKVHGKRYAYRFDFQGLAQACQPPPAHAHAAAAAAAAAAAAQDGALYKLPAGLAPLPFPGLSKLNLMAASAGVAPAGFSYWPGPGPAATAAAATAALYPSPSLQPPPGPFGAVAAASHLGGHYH
The following applies: protein: recombinant; tags: N-terminal GST; dsDNA, one strand shown. The procedure, abridged: (§1)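 Binding signal is defined as a hexamer's read frequency for one factor over its frequency for the tag-only sample. To obtain reads, GST-fused human transcription factors were expressed in yeast, captured on glutathione beads, barcoded with DNA and pooled with that sample. Pools met 200 nmole of a 16-mer random double-stranded DNA library in Tris/NaCl/DTT/glycerol buffer for 30 min at room temperature before washing, 0.1% formaldehyde crosslinking, proximity ligation (BsaI/T4 ligase, 1 h, 37 °C), PCR and Illumina NextSeq500 sequencing.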

In a further assay the target is ETV5 (Homo sapiens, UniProt P41161 1-510). The following applies: protein: recombinant; tags: N-terminal GST; dsDNA, one strand shown. The method, boiled down: as §1
Sequence of ETV5 (P41161 whole entry): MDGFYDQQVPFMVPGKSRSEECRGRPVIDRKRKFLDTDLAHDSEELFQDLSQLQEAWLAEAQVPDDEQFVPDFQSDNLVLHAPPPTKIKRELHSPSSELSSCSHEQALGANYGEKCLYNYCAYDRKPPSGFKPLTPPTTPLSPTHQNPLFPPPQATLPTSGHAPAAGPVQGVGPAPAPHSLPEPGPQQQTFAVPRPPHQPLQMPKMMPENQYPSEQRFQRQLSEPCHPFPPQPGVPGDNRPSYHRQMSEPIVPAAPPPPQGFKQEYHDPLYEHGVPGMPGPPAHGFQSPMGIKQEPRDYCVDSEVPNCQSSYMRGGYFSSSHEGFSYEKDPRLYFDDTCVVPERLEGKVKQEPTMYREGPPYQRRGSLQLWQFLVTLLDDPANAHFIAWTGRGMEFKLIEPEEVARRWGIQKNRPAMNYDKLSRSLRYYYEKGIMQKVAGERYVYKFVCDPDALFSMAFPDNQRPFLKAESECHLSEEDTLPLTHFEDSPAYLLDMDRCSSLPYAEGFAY
In the next assay the target is HSF1 (Homo sapiens, UniProt Q00613 1-529). The following applies: protein: recombinant; tags: N-terminal GST; chain copies: 3; dsDNA, one strand shown. The method, boiled down:
as §1

A further assay addresses T2, SPIC (Homo sapiens, UniProt Q8N5J4 1-248).
T2 sequence: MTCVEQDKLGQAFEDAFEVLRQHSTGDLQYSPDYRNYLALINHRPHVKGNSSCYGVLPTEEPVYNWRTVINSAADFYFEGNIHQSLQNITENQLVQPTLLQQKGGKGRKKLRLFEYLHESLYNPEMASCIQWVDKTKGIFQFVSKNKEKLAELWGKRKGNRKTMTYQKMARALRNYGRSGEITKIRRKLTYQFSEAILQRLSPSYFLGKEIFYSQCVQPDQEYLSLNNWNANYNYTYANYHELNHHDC
The following applies: protein: recombinant; tags: N-terminal GST; dsDNA, one strand shown. The procedure, abridged:
as §1

The next assay addresses ELF4 (Homo sapiens, UniProt Q99607 1-663). The following applies: protein: recombinant; tags: N-terminal GST; dsDNA, one strand shown. The procedure, abridged:
as §1

For another assay, the target named is T3, ELK4 (Homo sapiens, UniProt P28324-2 1-405).
T3 sequence: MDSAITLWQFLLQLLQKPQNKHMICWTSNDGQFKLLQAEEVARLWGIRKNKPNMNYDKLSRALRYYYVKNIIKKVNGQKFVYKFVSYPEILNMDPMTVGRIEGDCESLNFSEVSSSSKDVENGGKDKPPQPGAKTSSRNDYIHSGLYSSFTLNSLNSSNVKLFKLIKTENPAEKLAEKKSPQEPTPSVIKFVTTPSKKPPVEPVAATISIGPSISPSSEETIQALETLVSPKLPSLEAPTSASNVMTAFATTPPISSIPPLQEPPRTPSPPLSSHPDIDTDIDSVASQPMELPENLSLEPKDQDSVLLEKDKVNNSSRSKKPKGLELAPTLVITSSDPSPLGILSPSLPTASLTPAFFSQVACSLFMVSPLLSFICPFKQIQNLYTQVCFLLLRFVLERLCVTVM
The following applies: protein: recombinant; tags: N-terminal GST; dsDNA, one strand shown. The method, boiled down:
as §1

For another assay, the target named is T4, ETV2 (Homo sapiens, UniProt O00321 1-342).
T4 sequence: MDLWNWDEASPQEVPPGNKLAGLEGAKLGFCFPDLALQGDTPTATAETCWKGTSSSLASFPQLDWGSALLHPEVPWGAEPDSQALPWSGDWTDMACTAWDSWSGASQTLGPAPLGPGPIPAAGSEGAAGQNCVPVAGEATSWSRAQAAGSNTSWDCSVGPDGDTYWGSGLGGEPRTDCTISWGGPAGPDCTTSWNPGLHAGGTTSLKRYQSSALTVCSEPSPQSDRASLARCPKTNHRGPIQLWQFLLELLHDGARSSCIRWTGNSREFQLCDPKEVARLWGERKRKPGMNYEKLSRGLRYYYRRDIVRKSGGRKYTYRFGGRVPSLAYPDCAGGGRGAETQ
The following applies: protein: recombinant; tags: N-terminal GST; dsDNA, one strand shown. The procedure, abridged:
as §1

For the next assay, the target named is T5, ELF3 (Homo sapiens, UniProt P78545 1-371).
T5 sequence: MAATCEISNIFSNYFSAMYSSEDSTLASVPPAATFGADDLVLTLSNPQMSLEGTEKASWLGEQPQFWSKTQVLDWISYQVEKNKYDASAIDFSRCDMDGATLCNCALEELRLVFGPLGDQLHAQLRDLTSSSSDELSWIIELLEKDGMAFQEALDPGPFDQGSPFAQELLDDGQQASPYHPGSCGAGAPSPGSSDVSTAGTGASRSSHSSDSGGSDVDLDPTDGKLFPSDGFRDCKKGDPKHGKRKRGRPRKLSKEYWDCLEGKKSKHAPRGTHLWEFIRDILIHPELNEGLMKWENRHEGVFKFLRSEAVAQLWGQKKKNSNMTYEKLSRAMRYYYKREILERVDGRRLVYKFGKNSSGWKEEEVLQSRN
The following applies: protein: recombinant; tags: N-terminal GST; dsDNA, one strand shown. The method, boiled down:
as §1

Another assay concerns the target CRX (Homo sapiens, UniProt O43186 1-299). The following applies: protein: recombinant; tags: N-terminal GST; dsDNA, one strand shown. The method, boiled down:
as §1

For the next assay, the target named is ETV1 (Homo sapiens, UniProt P50549 1-477). The following applies: protein: recombinant; tags: N-terminal GST; dsDNA, one strand shown. The procedure, abridged:
as §1

A further assay concerns the target T6, ERF (Homo sapiens, UniProt P50548 1-548).
T6 sequence: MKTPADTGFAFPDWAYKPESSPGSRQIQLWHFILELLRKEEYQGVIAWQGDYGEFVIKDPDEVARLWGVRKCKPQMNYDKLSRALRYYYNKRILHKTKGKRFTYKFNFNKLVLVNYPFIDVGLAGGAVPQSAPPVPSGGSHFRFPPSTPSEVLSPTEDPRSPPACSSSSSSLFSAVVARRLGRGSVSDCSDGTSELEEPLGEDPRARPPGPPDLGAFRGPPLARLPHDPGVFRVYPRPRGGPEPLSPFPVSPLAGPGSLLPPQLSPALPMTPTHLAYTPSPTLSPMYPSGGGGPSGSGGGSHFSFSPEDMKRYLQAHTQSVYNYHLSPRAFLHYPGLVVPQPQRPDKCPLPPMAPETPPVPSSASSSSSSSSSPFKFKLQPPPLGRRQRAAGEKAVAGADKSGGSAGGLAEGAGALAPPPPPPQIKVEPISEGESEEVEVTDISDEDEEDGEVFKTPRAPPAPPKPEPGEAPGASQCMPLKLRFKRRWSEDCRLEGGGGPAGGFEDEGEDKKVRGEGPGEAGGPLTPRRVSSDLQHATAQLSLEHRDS
The following applies: protein: recombinant; tags: N-terminal GST; dsDNA, one strand shown. The procedure, abridged:
as §1

Another assay has as its target T7, ETV3L (Homo sapiens, UniProt Q6ZN32 1-361).
T7 sequence: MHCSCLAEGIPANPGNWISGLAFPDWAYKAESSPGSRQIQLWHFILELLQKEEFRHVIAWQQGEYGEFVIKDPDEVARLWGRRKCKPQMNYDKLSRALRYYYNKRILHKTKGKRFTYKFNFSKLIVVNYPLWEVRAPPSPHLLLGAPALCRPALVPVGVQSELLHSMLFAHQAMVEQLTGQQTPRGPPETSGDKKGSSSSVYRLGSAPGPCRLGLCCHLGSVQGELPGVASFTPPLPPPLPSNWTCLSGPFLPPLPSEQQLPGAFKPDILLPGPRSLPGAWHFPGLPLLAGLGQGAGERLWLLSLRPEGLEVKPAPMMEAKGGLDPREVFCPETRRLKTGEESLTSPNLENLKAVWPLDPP
The following applies: protein: recombinant; tags: N-terminal GST; dsDNA, one strand shown. The method, boiled down: as §1

The next assay has as its target T8, ETS2 (Homo sapiens, UniProt P15036 1-469).
T8 sequence: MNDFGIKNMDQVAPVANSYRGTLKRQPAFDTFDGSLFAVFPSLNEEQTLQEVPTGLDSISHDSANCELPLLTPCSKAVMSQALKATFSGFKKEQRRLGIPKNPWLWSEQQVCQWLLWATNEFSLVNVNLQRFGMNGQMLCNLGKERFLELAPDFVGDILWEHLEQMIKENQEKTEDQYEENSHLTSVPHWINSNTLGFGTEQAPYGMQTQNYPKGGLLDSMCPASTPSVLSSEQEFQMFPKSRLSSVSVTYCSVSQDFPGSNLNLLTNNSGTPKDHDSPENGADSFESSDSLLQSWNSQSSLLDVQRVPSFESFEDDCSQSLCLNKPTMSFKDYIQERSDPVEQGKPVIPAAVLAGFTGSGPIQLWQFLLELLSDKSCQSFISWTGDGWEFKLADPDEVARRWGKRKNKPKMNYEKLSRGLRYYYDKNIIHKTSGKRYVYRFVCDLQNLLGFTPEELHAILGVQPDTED
The following applies: protein: recombinant; tags: N-terminal GST; dsDNA, one strand shown. The method, boiled down: as §1

The target of a further assay is T9, SPDEF (Homo sapiens, UniProt O95238 1-335).
T9 sequence: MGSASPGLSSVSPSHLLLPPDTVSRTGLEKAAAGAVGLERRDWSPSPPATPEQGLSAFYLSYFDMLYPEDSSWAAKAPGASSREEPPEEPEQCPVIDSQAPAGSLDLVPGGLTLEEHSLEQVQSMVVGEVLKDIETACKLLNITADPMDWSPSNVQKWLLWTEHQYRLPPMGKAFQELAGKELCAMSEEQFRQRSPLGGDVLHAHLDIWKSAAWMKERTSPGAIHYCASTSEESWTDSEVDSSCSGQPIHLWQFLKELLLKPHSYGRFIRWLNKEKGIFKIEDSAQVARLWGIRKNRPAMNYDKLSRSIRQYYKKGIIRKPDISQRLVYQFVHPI
The following applies: protein: recombinant; tags: N-terminal GST; dsDNA, one strand shown. The method, boiled down: as §1

In the next assay the target is T10, ETV7 (Homo sapiens, UniProt Q9Y603 1-341).
T10 sequence: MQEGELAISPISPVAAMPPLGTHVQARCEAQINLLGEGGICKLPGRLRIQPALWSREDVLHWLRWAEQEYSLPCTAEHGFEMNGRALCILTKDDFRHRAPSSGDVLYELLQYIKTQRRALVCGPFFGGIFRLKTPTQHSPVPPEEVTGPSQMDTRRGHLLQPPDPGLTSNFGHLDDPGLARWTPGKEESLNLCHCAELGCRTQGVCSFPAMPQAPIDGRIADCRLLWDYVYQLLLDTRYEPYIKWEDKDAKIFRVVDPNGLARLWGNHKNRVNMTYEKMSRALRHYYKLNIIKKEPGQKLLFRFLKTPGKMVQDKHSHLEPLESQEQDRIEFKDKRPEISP
The following applies: protein: recombinant; tags: N-terminal GST; dsDNA, one strand shown. The method, boiled down:
as §1

A further assay deals with T11, ELF5 (Homo sapiens, UniProt Q9UKW6-2 1-255).
T11 sequence: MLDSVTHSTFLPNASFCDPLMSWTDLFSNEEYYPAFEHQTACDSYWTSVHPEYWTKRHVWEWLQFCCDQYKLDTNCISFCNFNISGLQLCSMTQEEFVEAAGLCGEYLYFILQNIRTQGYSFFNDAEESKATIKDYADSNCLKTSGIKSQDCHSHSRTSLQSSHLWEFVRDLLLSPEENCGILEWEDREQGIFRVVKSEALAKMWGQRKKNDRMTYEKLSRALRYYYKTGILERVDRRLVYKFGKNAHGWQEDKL
The following applies: protein: recombinant; tags: N-terminal GST; dsDNA, one strand shown. The procedure, abridged:
as §1

The next assay deals with T12, ETV3 (Homo sapiens, UniProt P41162-2 1-143).
T12 sequence: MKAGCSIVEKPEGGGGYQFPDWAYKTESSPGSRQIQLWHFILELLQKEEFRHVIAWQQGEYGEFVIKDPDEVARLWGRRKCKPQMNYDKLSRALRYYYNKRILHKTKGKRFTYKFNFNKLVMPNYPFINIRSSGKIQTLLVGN
The following applies: protein: recombinant; tags: N-terminal GST; dsDNA, one strand shown. The method, boiled down:
as §1

Another assay addresses ETV6 (Homo sapiens, UniProt P41212 1-452). The following applies: protein: recombinant; tags: N-terminal GST; dsDNA, one strand shown. The method, boiled down: as §1

Sequence of ELF4 (Q99607 whole entry): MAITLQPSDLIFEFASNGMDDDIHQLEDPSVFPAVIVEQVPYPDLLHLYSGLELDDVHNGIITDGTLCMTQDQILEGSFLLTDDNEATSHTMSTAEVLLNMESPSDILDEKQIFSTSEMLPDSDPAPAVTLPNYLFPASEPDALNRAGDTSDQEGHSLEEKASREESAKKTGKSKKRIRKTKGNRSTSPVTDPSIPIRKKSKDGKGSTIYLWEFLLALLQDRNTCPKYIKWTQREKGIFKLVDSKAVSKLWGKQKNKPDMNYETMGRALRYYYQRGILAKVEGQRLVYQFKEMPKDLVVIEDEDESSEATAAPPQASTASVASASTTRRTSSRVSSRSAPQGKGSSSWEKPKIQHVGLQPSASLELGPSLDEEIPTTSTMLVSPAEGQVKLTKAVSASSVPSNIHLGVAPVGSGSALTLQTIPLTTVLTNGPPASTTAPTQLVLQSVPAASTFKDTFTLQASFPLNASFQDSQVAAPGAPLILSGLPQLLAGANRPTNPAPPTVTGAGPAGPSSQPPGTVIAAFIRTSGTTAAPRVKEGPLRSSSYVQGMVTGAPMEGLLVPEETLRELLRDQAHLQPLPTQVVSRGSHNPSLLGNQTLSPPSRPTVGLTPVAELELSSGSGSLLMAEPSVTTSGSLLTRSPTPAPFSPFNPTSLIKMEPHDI
Sequence of CRX (O43186 whole entry): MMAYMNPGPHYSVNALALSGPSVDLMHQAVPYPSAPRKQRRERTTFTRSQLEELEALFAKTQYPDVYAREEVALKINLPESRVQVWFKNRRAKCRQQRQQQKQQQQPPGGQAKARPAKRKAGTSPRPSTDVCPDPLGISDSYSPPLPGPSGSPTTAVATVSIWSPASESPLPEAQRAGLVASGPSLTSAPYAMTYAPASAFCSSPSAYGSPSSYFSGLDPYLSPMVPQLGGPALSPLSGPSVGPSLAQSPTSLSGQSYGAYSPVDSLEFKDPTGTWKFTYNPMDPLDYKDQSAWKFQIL
Sequence of ETV1 (P50549 whole entry): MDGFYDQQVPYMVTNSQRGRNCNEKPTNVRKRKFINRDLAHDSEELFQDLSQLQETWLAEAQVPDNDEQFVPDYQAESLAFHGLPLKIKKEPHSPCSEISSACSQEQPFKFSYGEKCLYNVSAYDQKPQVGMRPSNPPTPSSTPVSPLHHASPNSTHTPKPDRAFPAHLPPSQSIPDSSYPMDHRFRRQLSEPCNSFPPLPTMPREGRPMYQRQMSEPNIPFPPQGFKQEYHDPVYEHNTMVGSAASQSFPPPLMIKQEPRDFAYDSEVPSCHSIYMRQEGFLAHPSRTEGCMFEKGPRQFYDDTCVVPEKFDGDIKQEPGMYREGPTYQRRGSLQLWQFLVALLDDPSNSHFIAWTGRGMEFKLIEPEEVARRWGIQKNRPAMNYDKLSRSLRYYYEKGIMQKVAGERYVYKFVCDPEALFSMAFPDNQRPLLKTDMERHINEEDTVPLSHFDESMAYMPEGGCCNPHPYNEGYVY
Sequence of HSF1 (Q00613 whole entry): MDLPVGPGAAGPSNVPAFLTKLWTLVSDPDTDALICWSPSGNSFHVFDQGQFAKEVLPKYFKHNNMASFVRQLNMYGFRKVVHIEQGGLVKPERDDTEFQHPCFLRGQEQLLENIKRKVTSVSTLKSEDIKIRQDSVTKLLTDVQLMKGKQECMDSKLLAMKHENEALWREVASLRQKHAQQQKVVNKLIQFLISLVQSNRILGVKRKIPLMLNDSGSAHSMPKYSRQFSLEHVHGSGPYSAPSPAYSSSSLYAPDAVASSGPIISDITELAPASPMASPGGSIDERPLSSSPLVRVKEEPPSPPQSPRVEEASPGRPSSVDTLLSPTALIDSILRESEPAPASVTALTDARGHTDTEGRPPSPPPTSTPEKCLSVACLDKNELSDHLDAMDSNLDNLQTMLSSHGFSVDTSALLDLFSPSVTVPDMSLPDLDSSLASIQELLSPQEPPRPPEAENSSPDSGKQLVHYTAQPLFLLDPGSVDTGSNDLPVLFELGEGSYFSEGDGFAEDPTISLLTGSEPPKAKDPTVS
Sequence of ETV6 (P41212 whole entry): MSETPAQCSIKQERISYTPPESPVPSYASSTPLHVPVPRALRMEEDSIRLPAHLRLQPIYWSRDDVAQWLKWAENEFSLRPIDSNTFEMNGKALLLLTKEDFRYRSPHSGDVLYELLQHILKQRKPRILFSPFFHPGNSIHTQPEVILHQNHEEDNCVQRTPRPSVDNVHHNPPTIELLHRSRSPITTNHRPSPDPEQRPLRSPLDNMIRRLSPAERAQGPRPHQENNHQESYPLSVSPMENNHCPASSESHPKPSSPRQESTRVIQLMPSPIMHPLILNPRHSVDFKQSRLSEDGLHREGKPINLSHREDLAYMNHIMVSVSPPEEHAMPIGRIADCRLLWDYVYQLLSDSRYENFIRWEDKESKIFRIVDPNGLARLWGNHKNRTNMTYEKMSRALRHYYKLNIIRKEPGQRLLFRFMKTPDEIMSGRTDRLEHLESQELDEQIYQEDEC

With GATGCT, the binding signal was 1.23 fold enrichment (6-mer frequency, TF over GST control) in the assay with FEV; 1.29 fold enrichment (6-mer frequency, TF over GST control) in the assay with ETV5; 1.13 fold enrichment (6-mer frequency, TF over GST control) with HSF1; 1.35 fold enrichment (6-mer frequency, TF over GST control) with SPIC; 1.26 fold enrichment (6-mer frequency, TF over GST control) with ELF4; 1.28 fold enrichment (6-mer frequency, TF over GST control) with ELK4. Also, the binding signal in the assay with ETV2 is 1.18 fold enrichment (6-mer frequency, TF over GST control); with ELF3, 1.3 fold enrichment (6-mer frequency, TF over GST control); with CRX, 1.06 fold enrichment (6-mer frequency, TF over GST control); with ETV1 it was 1.27 fold enrichment (6-mer frequency, TF over GST control); with ERF, 1.3 fold enrichment (6-mer frequency, TF over GST control); in the assay with ETV3L it was 1.28 fold enrichment (6-mer frequency, TF over GST control). The binding signal in the assay with ETS2 is 1.25 fold enrichment (6-mer frequency, TF over GST control); with SPDEF, 1.2 fold enrichment (6-mer frequency, TF over GST control); with ETV7 it was 1.29 fold enrichment (6-mer frequency, TF over GST control); with ELF5, 1.21 fold enrichment (6-mer frequency, TF over GST control); with ETV3 it was 1.29 fold enrichment (6-mer frequency, TF over GST control); in the assay with ETV6, 1.16 fold enrichment (6-mer frequency, TF over GST control).
